Data published in PubChem BioAssay (EPA / NIEHS).
Results filed as inconclusive are left out. Calls of active or inactive are those of the source. Rule for the calls: active = hit-call score of the fitted dose curve at least 0.9, where 1 is the maximum; inconclusive = response in the unintended direction; inactive = score below 0.9.

Each compound was assayed against human LYN Proto-Oncogene, Src family Tyrosine Kinase (LynA), LYN (gene 4067) (UniProt P07948) (assay: NVS_ENZ_hLynA: NovaScreen (NVS) Enzymatic Assay for human LYN Proto-Oncogene, Src family Tyrosine Kinase (LynA) (AID 2283173)).
Chain of human LYN Proto-Oncogene, Src family Tyrosine Kinase (LynA), LYN (gene 4067) (P07948 whole entry, looked up): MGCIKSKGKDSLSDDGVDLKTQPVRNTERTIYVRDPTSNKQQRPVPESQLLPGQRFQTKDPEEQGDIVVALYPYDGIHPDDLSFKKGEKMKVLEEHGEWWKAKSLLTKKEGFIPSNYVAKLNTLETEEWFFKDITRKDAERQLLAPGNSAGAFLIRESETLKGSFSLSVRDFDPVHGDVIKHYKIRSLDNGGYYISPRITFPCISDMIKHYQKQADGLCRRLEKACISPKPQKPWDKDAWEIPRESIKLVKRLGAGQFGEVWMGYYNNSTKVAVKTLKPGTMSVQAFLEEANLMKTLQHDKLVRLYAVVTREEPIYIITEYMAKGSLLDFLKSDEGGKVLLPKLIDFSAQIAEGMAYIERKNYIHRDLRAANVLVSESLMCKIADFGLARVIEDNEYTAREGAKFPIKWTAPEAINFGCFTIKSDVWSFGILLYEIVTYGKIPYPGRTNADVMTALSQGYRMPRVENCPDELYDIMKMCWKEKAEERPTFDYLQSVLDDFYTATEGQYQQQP
Procedure, shortened: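 Recombinant kinase with fluorescent substrate; product separated from substrate by electrophoretic mobility shift and read 1 h after dosing. Duplicate screen at 25 uM, then concentration-response up to 50 uM; activity scored as signal loss against DMSO.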

Structure (SMILES) | outcome
c1ccc(NNc2ccccc2)cc1 | inactive
CN(C)C(=O)Nc1ccc(Cl)cc1 | inactive
Clc1ccc(Cl)c(Cl)c1 | inactive

These compounds were tested against human Mitogen-Activated Protein Kinase 1 (MAPK 1), MAPK1 (gene 5594) (UniProt P28482) (assay: NVS_ENZ_hMAPK1: NovaScreen (NVS) Enzymatic Assay for human Mitogen-Activated Protein Kinase 1 (MAPK 1) (AID 2283175)).
Chain of human Mitogen-Activated Protein Kinase 1 (MAPK 1), MAPK1 (gene 5594) (P28482 whole entry, looked up): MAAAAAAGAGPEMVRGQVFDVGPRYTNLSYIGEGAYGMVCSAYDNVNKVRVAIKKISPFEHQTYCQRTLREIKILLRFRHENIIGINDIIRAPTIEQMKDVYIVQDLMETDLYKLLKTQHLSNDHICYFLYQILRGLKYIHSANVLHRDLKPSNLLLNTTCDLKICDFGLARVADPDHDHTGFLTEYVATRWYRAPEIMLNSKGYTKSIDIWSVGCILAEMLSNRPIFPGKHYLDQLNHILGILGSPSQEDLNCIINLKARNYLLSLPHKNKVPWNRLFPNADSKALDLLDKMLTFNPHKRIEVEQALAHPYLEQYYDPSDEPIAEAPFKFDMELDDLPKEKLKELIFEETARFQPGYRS
Procedure, shortened: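 Cell-free recombinant human MAPK1 enzymatic assay, fluorescence/electrophoretic mobility shift read at 1 h; loss of signal vs DMSO. Primary screen in duplicate at 25 uM; actives (e.g. ≥30% inhibition) run as concentration-response up to 50 uM.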

Structure (SMILES) | outcome | AC50
O=C(Nc1ccccc1)c1ccccc1I | inactive | 
O=[N+]([O-])c1ccc(Oc2ccc(Cl)cc2Cl)cc1 | inactive | 
COC(=O)Nc1nc2ccccc2[nH]1 |  | 46.7 µM (active)
CN(C)C(=O)Nc1ccc(Cl)cc1 | inactive | 
O=C(Oc1ccc(Br)cc1)N1CCN2CCC1CC2 | inactive | 

These compounds were tested against Mitogen-activated protein kinase 3 (Homo sapiens) (UniProt P27361) (assay: NVS_ENZ_hMAPK3: NovaScreen (NVS) Enzymatic Assay for human Mitogen-Activated Protein Kinase 3 (MAPK 3) (AID 2283177)).
Chain of Mitogen-activated protein kinase 3 (Homo sapiens) (P27361 whole entry, looked up): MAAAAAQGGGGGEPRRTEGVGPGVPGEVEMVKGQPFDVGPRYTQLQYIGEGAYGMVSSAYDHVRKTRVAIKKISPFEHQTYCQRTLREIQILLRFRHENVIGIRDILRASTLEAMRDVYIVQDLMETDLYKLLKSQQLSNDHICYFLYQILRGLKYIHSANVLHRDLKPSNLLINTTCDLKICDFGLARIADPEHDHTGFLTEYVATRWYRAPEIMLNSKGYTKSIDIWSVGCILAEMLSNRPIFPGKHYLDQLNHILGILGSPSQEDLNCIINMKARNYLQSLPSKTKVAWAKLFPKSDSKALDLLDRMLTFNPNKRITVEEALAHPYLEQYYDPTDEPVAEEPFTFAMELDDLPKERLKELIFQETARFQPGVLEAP
Procedure, shortened: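 Cell-free enzymatic assay with recombinant protein and specific substrate; fluorescence and electrophoretic mobility shift read-out 1 h after dosing. Primary screen duplicate at 25 uM; actives then run in concentration-response up to 50 uM, loss of signal versus DMSO.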

Structure (SMILES) | outcome
C[C@]12C=CC3=C4CCC(=O)C=C4CC[C@H]3[C@@H]1CC[C@@H]2O | inactive
CCNS(=O)(=O)C(F)(F)C(F)(F)C(F)(F)C(F)(F)C(F)(F)C(F)(F)C(F)(F)C(F)(F)F | inactive
COc1cc(C=O)cc2c1[C@H](COC(N)=O)[C@]1(OC(C)=O)ON2C[C@H]2[C@@H]1N2C(C)=O | inactive

The compounds below were run against human MAP Kinase-Activated Protein Kinase 2 (MAPKAPK2), MAPKAPK2 (gene 9261) (UniProt P49137) (assay: NVS_ENZ_hMAPKAPK2: NovaScreen (NVS) Enzymatic Assay for human MAP Kinase-Activated Protein Kinase 2 (MAPKAPK2) (AID 2283178)).
Chain of human MAP Kinase-Activated Protein Kinase 2 (MAPKAPK2), MAPKAPK2 (gene 9261) (P49137 whole entry, looked up): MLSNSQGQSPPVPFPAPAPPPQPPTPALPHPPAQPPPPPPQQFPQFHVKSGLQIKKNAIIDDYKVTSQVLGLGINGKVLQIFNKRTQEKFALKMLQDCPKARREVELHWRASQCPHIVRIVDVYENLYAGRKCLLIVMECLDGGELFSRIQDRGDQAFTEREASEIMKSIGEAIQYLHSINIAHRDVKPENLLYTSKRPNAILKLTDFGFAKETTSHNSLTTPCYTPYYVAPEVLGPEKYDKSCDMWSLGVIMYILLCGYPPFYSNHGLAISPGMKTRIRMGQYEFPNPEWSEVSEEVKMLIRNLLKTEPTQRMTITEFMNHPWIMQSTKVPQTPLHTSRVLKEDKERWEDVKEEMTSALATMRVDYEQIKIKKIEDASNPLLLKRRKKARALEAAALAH
Procedure, shortened: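 Cell-free recombinant human MAPKAPK2 activity measured by fluorescence with electrophoretic mobility shift separation of substrate and product, 1 hr after dosing. Loss of signal versus DMSO; primary screen at 25 uM, concentration-response up to 50 uM.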

Structure (SMILES) | outcome
CCCSC(=O)N(CCC)CCC | inactive
Nc1ccc(Cl)cc1N | inactive
CCN(CC)N=O | inactive
O=C(Oc1ccc(Br)cc1)N1CCN2CCC1CC2 | inactive
CC(C)N(Cc1ccccc1)C(=O)C(C)(C)C | inactive

What follows are compounds tested against human Matrix Metalloproteinase-1 (MMP1), MMP1 (gene 4312) (UniProt P03956) (assay: NVS_ENZ_hMMP1: NovaScreen (NVS) Enzymatic Assay for human Matrix Metalloproteinase-1 (MMP1) (AID 2283181)).
Chain of human Matrix Metalloproteinase-1 (MMP1), MMP1 (gene 4312) (P03956 whole entry, looked up): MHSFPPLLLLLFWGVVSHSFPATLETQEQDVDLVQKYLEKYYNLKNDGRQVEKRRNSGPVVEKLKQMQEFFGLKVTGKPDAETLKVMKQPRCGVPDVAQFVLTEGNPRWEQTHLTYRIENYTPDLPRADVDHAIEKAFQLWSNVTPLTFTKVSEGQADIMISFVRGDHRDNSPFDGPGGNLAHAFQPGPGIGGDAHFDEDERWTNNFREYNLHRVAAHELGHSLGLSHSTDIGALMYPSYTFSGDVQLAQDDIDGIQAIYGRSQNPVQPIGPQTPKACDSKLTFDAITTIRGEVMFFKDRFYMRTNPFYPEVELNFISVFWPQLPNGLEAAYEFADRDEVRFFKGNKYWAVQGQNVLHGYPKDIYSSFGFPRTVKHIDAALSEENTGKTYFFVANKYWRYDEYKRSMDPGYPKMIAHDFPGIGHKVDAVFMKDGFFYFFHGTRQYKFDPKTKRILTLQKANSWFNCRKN
Procedure, shortened: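 Human MMP1 enzyme activity measured by fluorescence 1 h after dosing, cell-free, with a specific substrate. Screened in duplicate at 25 uM; hits (e.g. 30% inhibition) run in concentration-response up to 50 uM; loss of signal versus DMSO.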

Structure (SMILES) | outcome | AC50
Oc1ccccc1Cl | inactive | 
O=[N+]([O-])c1ccc(Oc2ccc(Cl)cc2Cl)cc1 | inactive | 
CCOc1cccc(C2(N3CCN(c4ccccc4)CC3)CCC(C)CC2)c1 (stereo not given) | inactive | 
COP(=S)(OC)SCN1C(=O)c2ccccc2C1=O |  | 11.7 µM (active)
Nc1ccc(N=Nc2ccccc2)cc1 |  | 16.9 µM (active)

The compounds below were run against Collagenase 3 (Homo sapiens) (UniProt P45452) (assay: NVS_ENZ_hMMP13: NovaScreen (NVS) Enzymatic Assay for human Matrix Metalloproteinase-13 (MMP13) (AID 2283182)).
Description: NVS_ENZ_hMMP13 is a biochemical, single-readout assay that uses extracted gene-proteins in a cell-free assay. Measurements were taken 1 hour after chemical dosing in a 96-well plate.NVS_ENZ_hMMP13 is one of one assay component(s) measured or calculated from the NVS_ENZ_hMMP13 assay. It is designed to make measurements of enzyme activity, a form of enzyme reporter, as detected with fluorescence intensity signals by Fluorescence technology.Data from the assay component NVS_ENZ_hMMP13 was analyzed into 1 assay endpoint. This assay endpoint, NVS_ENZ_hMMP13, was analyzed in the positive analysis fitting direction relative to DMSO as the negative control and baseline of activity. Using a type of enzyme reporter, loss-of-signal activity can be used to understand changes in the enzymatic activity as they relate to the gene MMP13. Furthermore, this assay endpoint can be referred to as a primary readout, because this assay has produced multiple assay endpoints where this one serves a enzymatic activity function. To generalize the intended target to other relatable targets, this assay endpoint is annotated to the protease intended target family, where the subfamily is matrix metalloproteinase.
Binding assays used specific radioligands (tritiated, iodinated) with non-radioactive competitive displacement ligands in agonist or antagonist protocols (as indicated) and various reference compounds and inhibitors to titrate specific binding to receptors and transporters. Most enzyme assays (CYPs, kinases, phosphatases, proteases, HDACs) used recombinant protein and specific substrates (fluorescence mostly, some colorimetric and radioactive) and inhibitors, followed by a biochemical separation of substrate and product. All assays for the biochemical HTS were initially run in duplicate at a single concentration (10 uM for CYP450 assays and 25 uM for all others). Assay-chemical combinations meeting a pre-defined threshold (e.g., 30% inhibition and other criteria defined below) were then run in singleton concentration-response format with maximum concentration of 20 uM for CYPs and 50 uM for all others. Each assay was run with positive and negative controls, and concurrent controls on every plate. The follow-up (secondary) screen tested active chemical-pairs in concentration series, as well as a few additional assays not tested in the primary screen, some selected negative inactives, and several cases re-run in the concentration series for confirmatory purposes.

Structure (SMILES) | outcome | AC50
O=C(Nc1ccccc1)c1ccccc1I | inactive | 
Cc1ccc(N=C=O)cc1N=C=O |  | 4.21 µM (active)
CN(C)[C@@H]1C(=O)C(C(N)=O)=C(O)[C@@]2(O)C(=O)C3=C(O)c4c(O)cccc4[C@@](C)(O)[C@H]3C[C@@H]12 | inactive | 
CCOc1cccc(C2(N3CCN(c4ccccc4)CC3)CCC(C)CC2)c1 (stereo not given) |  | 17.7 µM (active)
